Experimental data published in PubChem BioAssay (NCATS).
Inconclusive results are not listed. A call without a number means that no potency is given here. The source made the active and inactive calls. Calls follow the shape of the dose curve; as a rule, active = well fitted inhibition curve with a large enough effect; inconclusive = small, poorly fitted or top-dose-only effect; inactive = flat fitted curve, though single readings scatter.

What was measured:
Experiment in all cases: qHTS profiling for inhibitors of Plasmodium falciparum proliferation (AID 504749); also: nearly all actives have a fitted effect of over 60% in size
Settings in all cases: P. falciparum in erythrocytes, SYBR Green DNA, 72 h; series mostly up to 28.7 µM
[1] = tested on: P93_24
Summary of the method: (§1)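 P. falciparum-infected erythrocytes (0.3% parasitemia, 2.5% hematocrit final) were exposed to compounds for 72 h at 37 C in 5% CO2, then lysed with SYBR Green buffer overnight at room temperature; parasite DNA fluorescence was normalized to artemisinin and DMSO controls.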

[2] = tested on: P94_40
Summary of the method: as §1

[3] = tested on: PAD
Summary of the method: as §1

[4] = tested on: PC15
Summary of the method: as §1

[5] = tested on: PC26
Summary of the method: as §1

[6] = tested on: PC49
Summary of the method: as §1

[7] = tested on: SC27B
Summary of the method: as §1

[8] = tested on: TAB109
Summary of the method: as §1

[9] = tested on: TAB113
Summary of the method: as §1

[10] = tested on: TAB165
Summary of the method: as §1
Potency is read from the fitted curve at half-maximal effect.

SMILES | Potency [1] | Potency [2] | Potency [3] | Potency [4] | Potency [5] | Potency [6] | Potency [7] | Potency [8] | Potency [9] | Potency [10]
Oc1cn2c(n1)Nc1ccc(Cl)c(Cl)c1C2 | inactive | inactive | inactive | inactive | inactive | inactive | inactive | inactive | inactive | inactive
CCC(=O)Nc1ccc(O)cc1 | inactive | inactive | inactive | inactive | inactive | inactive | inactive | inactive | inactive | inactive
CC1(C)CO[C@@H](CC(=O)O)CN1 | inactive | inactive | inactive | inactive | inactive | inactive | inactive | inactive | inactive | inactive
CCCCC(CC)COC(=O)c1ccccc1O (stereo unspecified) | inactive | inactive | inactive | inactive | inactive | inactive | inactive | inactive | inactive | inactive
CCCCCCCCCCCCOS(=O)(=O)O | inactive | inactive | inactive | inactive | inactive | inactive | inactive | inactive | inactive | inactive
Oc1cccc(O)c1 | inactive | inactive | inactive | inactive | inactive | inactive | inactive | inactive | inactive | inactive
CC(C)(C)C(=O)NCCCC(=O)O | inactive | inactive | inactive | inactive | inactive | inactive | inactive | inactive | inactive | inactive
CCOC(=O)c1ccc(O)cc1 | inactive | inactive | inactive | inactive | inactive | inactive | inactive | inactive | inactive | inactive
Cn1c(=O)c2c(ncn2CC2OCCO2)n(C)c1=O | inactive | inactive | inactive | inactive | inactive | inactive | inactive | inactive | inactive | inactive
Nc1ccc(S(=O)(=O)Nc2ccccc2)cc1 | inactive | inactive | inactive | inactive | inactive | inactive | inactive | inactive | inactive | inactive
NCCNCCNCCNCCN | inactive | inactive | inactive | inactive | inactive | inactive | inactive | inactive | inactive | inactive
N[C@@H](CSCCCO)C(=O)O | inactive | inactive | inactive | inactive | inactive | inactive | inactive | inactive | inactive | inactive
O=c1cc(CO)occ1O | inactive | inactive | inactive | inactive | inactive | inactive | inactive | inactive | inactive | inactive
O=C1O[C@H]([C@@H](O)CO)C(O)=C1O | inactive | inactive | inactive | inactive | inactive | inactive | inactive | inactive | inactive | inactive
O=S(=O)(O)c1cc(I)c(O)c2ncccc12 | inactive | inactive | inactive | inactive | inactive | inactive | inactive | inactive | inactive | inactive
NC(=O)NNc1ccccc1 | inactive | inactive | inactive | inactive | inactive | inactive | inactive | inactive | inactive | inactive
Cc1cc2c(cc1S(N)(=O)=O)S(=O)(=O)CCC2 | inactive | inactive | inactive | inactive | inactive | inactive | inactive | inactive | inactive | inactive
COc1cc2[nH]c(=O)[nH]c(=O)c2cc1OC | inactive | inactive | inactive | inactive | inactive | inactive | inactive | inactive | inactive | inactive
CC(=O)Oc1ccc(C2(c3ccc(OC(C)=O)cc3)C(=O)Nc3ccccc32)cc1 | inactive | inactive | inactive | inactive | inactive | inactive | inactive | inactive | inactive | inactive
CC(O)CN(CCN(CC(C)O)CC(C)O)CC(C)O (stereo unspecified) | inactive | inactive | inactive | inactive | inactive | inactive | inactive | inactive | inactive | inactive
[Cl][In]([Cl])[Cl] | 10 µM (active) |  |  |  |  |  |  |  |  | 
COc1cc(C)c(Cc2cnc(N)nc2N)cc1OC | inactive | inactive | inactive | inactive | inactive | inactive | inactive | inactive | inactive | inactive
CCC(=O)c1ccc(O)cc1 | inactive | inactive | inactive | inactive | inactive | inactive | inactive | inactive | inactive | inactive
O=S(=O)(O)NC1CCCCC1 | inactive | inactive | inactive | inactive | inactive | inactive | inactive | inactive | inactive | inactive
OCC(O)CN1CCN(c2ccccc2)CC1 (stereo unspecified) | inactive | inactive | inactive | inactive | inactive | inactive | inactive | inactive | inactive | inactive

SMILES | Potency [1] | Potency [2] | Potency [3] | Potency [4] | Potency [5] | Potency [6] | Potency [7] | Potency [8] | Potency [9] | Potency [10]
NC(=O)NC(=O)Cc1ccccc1 | inactive | inactive | inactive | inactive | inactive | inactive | inactive | inactive | inactive | inactive
Cc1c(Cl)cccc1Nc1ccccc1C(=O)O | inactive | inactive | inactive | inactive | inactive | inactive | inactive | inactive | inactive | inactive
CCOc1ccc2ccccc2c1C(=O)N[C@@H]1C(=O)N2[C@@H]1SC(C)(C)[C@@H]2C(=O)O | inactive | inactive | inactive | inactive | inactive | inactive | inactive | inactive | inactive | inactive
COc1ccccc1O | inactive | inactive | inactive | inactive | inactive | inactive | inactive | inactive | inactive | inactive
Nc1ccc(S(=O)(=O)Nc2nccs2)cc1 | inactive | inactive | inactive | inactive | inactive | inactive | inactive | inactive | inactive | inactive
CC(=O)Nc1ccc(/C=N/NC(N)=S)cc1 | inactive | inactive | inactive | inactive | inactive | inactive | inactive | inactive | inactive | inactive
COc1cc(C(=O)N2CCOCC2)cc(OC)c1OC | inactive | inactive | inactive | inactive | inactive | inactive | inactive | inactive | inactive | inactive
CC1=C(CC(=O)O)c2cc(F)ccc2/C1=C\c1ccc(S(C)=O)cc1 (stereo unspecified) | inactive | inactive | inactive | inactive | inactive | inactive | inactive | inactive | inactive | inactive
CC(O)COc1ccccc1 (stereo unspecified) | inactive | inactive | inactive | inactive | inactive | inactive | inactive | inactive | inactive | inactive
Nc1ccc(S(=O)(=O)NC(=O)c2ccccc2)cc1 | inactive | inactive | inactive | inactive | inactive | inactive | inactive | inactive | inactive | inactive
C[C@H](N)[C@H](O)c1cccc(O)c1 | inactive | inactive | inactive | inactive | inactive | inactive | inactive | inactive | inactive | inactive
O=c1cc[nH]c(=O)[nH]1 | inactive | inactive | inactive | inactive | inactive | inactive | inactive | inactive | inactive | inactive
O=C(O)CC(O)C(=O)O (stereo unspecified) | inactive | inactive | inactive | inactive | inactive | inactive | inactive | inactive | inactive | inactive
CC1(C)[C@@H]2CC[C@@]1(C)C(=O)C2 | inactive | inactive | inactive | inactive | inactive | inactive | inactive | inactive | inactive | inactive
CC12CCC(CC1)C(C)(C)O2 | inactive | inactive | inactive | inactive | inactive | inactive | inactive | inactive | inactive | inactive
CC(=O)CCC(=O)O | inactive | inactive | inactive | inactive | inactive | inactive | inactive | inactive | inactive | inactive
CCCCN(CCCC)CCCOC(=O)c1ccc(N)cc1 | inactive | inactive | inactive | inactive | inactive | inactive | inactive | inactive | inactive | inactive
O=C1OC(OC(=O)c2cccnc2Nc2cccc(C(F)(F)F)c2)c2ccccc21 (stereo unspecified) | inactive | inactive | inactive | inactive | inactive | inactive | inactive | inactive | inactive | inactive
Cc1ccc(C(C)C)cc2c(C)ccc1-2 | inactive | inactive | inactive | inactive | inactive | inactive | inactive | inactive | inactive | inactive
CCN(CC)CCSC(=O)C(c1ccccc1)c1ccccc1 | inactive | inactive | inactive | inactive | inactive | inactive | inactive | inactive | inactive | inactive
[O-][n+]1cccc(CO)c1 | inactive | inactive | inactive | inactive | inactive | inactive | inactive | inactive | inactive | inactive
C[C@H]1O[C@@H](n2cc(F)c(=O)[nH]c2=O)[C@H](O)[C@@H]1O | inactive | inactive | inactive | inactive | inactive | inactive | inactive | inactive | inactive | inactive
O=C1c2c(O)cccc2Cc2cccc(O)c21 | inactive | inactive | inactive | inactive | inactive | inactive | inactive | inactive | inactive | inactive
CC[C@@]1(c2ccccc2)NC(=O)N(C)C1=O | inactive | inactive | inactive | inactive | inactive | inactive | inactive | inactive | inactive | inactive
